# Assay results reported in ChEMBL document CHEMBL4303097 (2020).
# Whole data set: some 1,500 compounds, median “Inhibition index” near 0.17, cut for the highest 2% near 1.3. This is one part of a sample in which the highest values are shown more often than they occur.
# Test system: SARS-CoV-2
# Assay: Inhibition of cell viability relative to arbidol control (inhibition index > 1 indicates higher activity) measured by fluorescence (OD590nm) in Vero E6 cells infected with SARS-CoV-2 (strain BavPat1) at MOI 0.002 after 72hrs
# Assay type: functional, Chlorocebus sabaeus, Vero C1008
row,SMILES,Inhibition index
1,C=CCOc1ccccc1OCC(O)CNC(C)C.Cl (stereo unspecified) [OXPRENOLOL HYDROCHLORIDE],1.632
2,COCCCOc1ccnc(C[S+]([O-])c2nc3ccccc3[nH]2)c1C.[Na+] (stereo unspecified),0.5892
3,CC(NCCc1ccc(O)cc1)C(O)c1ccc(O)cc1.Cl (stereo unspecified) [RITODRINE HYDROCHLORIDE],0.3972
4,CCOc1nc2cccc(C(=O)O)c2n1Cc1ccc(-c2ccccc2-c2nnn[nH]2)cc1,1.166
5,CC(C(=O)[O-])c1cccc(Oc2ccccc2)c1.CC(C(=O)[O-])c1cccc(Oc2ccccc2)c1.O.O.[Ca+2] (stereo unspecified) [FENOPROFEN CALCIUM],0.03953
6,CCN(CC)CC(=O)Nc1c(C)cccc1C.Cl,-0.01364
7,CC(=O)[C@H]1CC[C@H]2[C@@H]3C=CC4=CC(=O)CC[C@@]4(C)[C@@H]3CC[C@]12C [DYDROGESTERONE],0.5447
8,C[C@]12CC[C@H](O)C[C@@H]1CC[C@@H]1[C@@H]2CC[C@]2(C)C(=O)CC[C@@H]12 [EPIANDROSTERONE],1.075
9,CC[C@H]1OC(=O)[C@H](C)[C@@H](O[C@H]2C[C@@](C)(OC)[C@@H](O)[C@H](C)O2)[C@H](C)[C@@H](O[C@@H]2O[C@H](C)C[C@H](N(C)C)[C@H]2O)[C@](C)(O)C[C@@H](C)CN(C)[C@H](C)[C@@H](O)[C@]1(C)O [AZITHROMYCIN],1.487
10,COC(c1ccccc1)(c1ccccc1)C(Oc1nc(C)cc(C)n1)C(=O)O (stereo unspecified),1.459
11,C[C@]12CCC3=C4CCC(=O)C=C4CC[C@H]3[C@@H]1CC[C@@]2(O)CC#N [DIENOGEST],0.1822
12,CCC1(c2cccc(O)c2)CCCCN(C)C1.Cl (stereo unspecified) [MEPTAZINOL HYDROCHLORIDE],1.137
13,C[C@]12CC[C@@H]3c4ccc(O)cc4CC[C@H]3[C@@H]1C[C@@H](O)[C@@H]2O [ESTRIOL],0.6126
14,COc1ccc(CC2c3cc(OC)c(OC)cc3CC[N+]2(C)CCC(=O)OCCCCCOC(=O)CC[N+]2(C)CCc3cc(OC)c(OC)cc3C2Cc2ccc(OC)c(OC)c2)cc1OC.O=S(=O)([O-])c1ccccc1.O=S(=O)([O-])c1ccccc1 (stereo unspecified) [ATRACURIUM BESYLATE],0.8693
15,Cl.N=C(N)NC(=N)NCCc1ccccc1 [PHENFORMIN HYDROCHLORIDE],-0.07157
16,C[C@@H](O)[C@H]1C(=O)N2C(C(=O)O)=C(SCCNC=N)C[C@H]12 [IMIPENEM ANHYDROUS],0.0698
17,CCN(CC)CCCC(C)Nc1ccnc2cc(Cl)ccc12.O=P(O)(O)O.O=P(O)(O)O (stereo unspecified) [CHLOROQUINE PHOSPHATE],1.351
18,CCN(CC)Cc1cc(Nc2ccnc3cc(Cl)ccc23)ccc1O.Cl.Cl.O.O [AMODIAQUINE HYDROCHLORIDE],0.1282
19,C[C@]12CCC(=O)C=C1CC[C@@H]1[C@@H]2[C@@H](O)C[C@@]2(C)[C@H]1CC[C@]2(O)C(=O)CO [HYDROCORTISONE],0.1194

row,SMILES,Inhibition index
1,Brc1c(NC2=NCCN2)ccc2nccnc12.O=C(O)C(O)C(O)C(=O)O,0.355
2,Br.COc1ccc2c3c1O[C@H]1C[C@@H](O)C=C[C@@]31CCN(C)C2 [GALANTAMINE HYDROBROMIDE],0.03283
3,CNCC(O)c1ccc(O)c(O)c1.Cl (stereo unspecified) [RACEPINEPHRINE HYDROCHLORIDE],0.3358
4,CC12CC3CC(C)(C1)CC(N)(C3)C2.Cl [MEMANTINE HYDROCHLORIDE],0.5095
5,CCC(=O)O[C@@H]1CC(=O)O[C@H](C)C/C=C/C=C/[C@H](O)[C@H](C)C[C@H](CC=O)[C@H](O[C@@H]2O[C@H](C)[C@@H](O[C@H]3C[C@@](C)(O)[C@@H](OC(=O)CC)[C@H](C)O3)[C@H](N(C)C)[C@H]2O)[C@H]1OC [MIDECAMYCIN],0.09553
6,CN(C)CCOC(=O)C(c1ccccc1)C1(O)CCCC1.Cl (stereo unspecified) [CYCLOPENTOLATE HYDROCHLORIDE],1.136
7,CCN(CC)CCNC(=O)c1ccc(N)cc1.Cl [PROCAINAMIDE HYDROCHLORIDE],0.2557
8,C[C@]12CC[C@H]3C(=CCc4cc(O)ccc43)[C@@H]1CCC2=O [EQUILIN],1.282
9,C[C@]12CC[C@@H]3c4ccc(O)cc4CC[C@H]3[C@@H]1CC[C@@H]2O [ESTRADIOL],0.3797
10,O=C1O[C@H]([C@@H](O)CO)C(O)=C1O [ASCORBIC ACID],0.2513
11,Cc1cc(C(C)(C)C)c(O)c(C)c1CC1=NCCN1.Cl [OXYMETAZOLINE HYDROCHLORIDE],0.08485
12,CC(C)(CO)[C@@H](O)C(=O)NCCCC(=O)O.CC(C)(CO)[C@@H](O)C(=O)NCCCC(=O)O.[Ca+2],0.08003
13,Cc1[nH]cnc1CN1CCc2c(c3ccccc3n2C)C1=O.Cl [ALOSETRON HYDROCHLORIDE],0.152
14,CCCCOc1ccc(OCCCN2CCOCC2)cc1.Cl [PRAMOXINE HYDROCHLORIDE],0.1376
15,CC(=O)[C@H]1CC[C@H]2[C@@H]3CC[C@H]4C[C@H](O)CC[C@]4(C)[C@H]3C(=O)C[C@]12C [ALFAXALONE],0.7131
16,O.O=P(O)(O)C(O)(Cc1cccnc1)P(=O)(O)O,0.3004
17,CN(C)[C@@H]1C(O)=C(C(N)=O)C(=O)[C@@]2(O)C(O)=C3C(=O)c4c(O)cccc4[C@@](C)(O)[C@H]3C[C@@H]12.Cl [TETRACYCLINE HYDROCHLORIDE],-0.0001993
18,CC1(C)S[C@@H]2[C@H](NC(=O)[C@H](N)c3ccc(O)cc3)C(=O)N2[C@H]1C(=O)O [AMOXICILLIN],0.1371
19,CC(C)(C)C(=O)OCOC(=O)[C@@H]1N2C(=O)[C@@H](NC(=O)[C@H](N)c3ccccc3)[C@H]2SC1(C)C [PIVAMPICILLIN],0.3125

row,SMILES,Inhibition index
1,CC(=O)[C@H]1CC[C@H]2[C@@H]3CCC4=CC(=O)CC[C@]4(C)[C@H]3CC[C@]12C [PROGESTERONE],0.4087
2,CN(C)CCCN1c2ccccc2[S+]([O-])c2ccc(Cl)cc21 (stereo unspecified) [CHLOROPROMAZINE SULFOXIDE],0.938
3,Clc1ccc(CCC(Cn2ccnc2)Sc2c(Cl)cccc2Cl)cc1.O=[N+]([O-])O (stereo unspecified) [BUTOCONAZOLE NITRATE],-0.1062
4,C=CC[C@]1(O)CC[C@H]2[C@@H]3CCC4=CC(=O)CCC4=C3C=C[C@@]21C [ALTRENOGEST],0.8504
5,CC(Cc1ccccc1)NCCC(c1ccccc1)c1ccccc1.CC(O)C(=O)O (stereo unspecified),-0.1094
6,CC[N+](C)(CC)CCC[n+]1c(-c2ccccc2)c2cc(N)ccc2c2ccc(N)cc21.[I-].[I-] [PROPIDIUM],0.2273
7,CC[N+](C)(C)Cc1ccccc1Br.Cc1ccc(S(=O)(=O)[O-])cc1 [BRETYLIUM TOSYLATE],0.2627
8,CCC(=O)O[C@]1(C(=O)SCF)[C@H](C)C[C@H]2[C@@H]3C[C@H](F)C4=CC(=O)C=C[C@]4(C)[C@@]3(F)[C@@H](O)C[C@@]21C [FLUTICASONE PROPIONATE],0.5757
9,C[C@]12CC[C@H]3[C@@H](CCC4=CC(=O)CC[C@@]43C)[C@@H]1CC[C@@H]2C(=O)CO [DESOXYCORTICOSTERONE],0.868
10,Cl.NCCc1ccc(O)c(O)c1 [DOPAMINE HYDROCHLORIDE],1.056
11,Nc1c2ccccc2nc2ccccc12 [AMINACRINE],-0.2464
12,C[C@]12CCC(=O)C(O)=C1CC[C@@H]1[C@@H]2CC[C@]2(C)C(=O)CC[C@@H]12 [FORMESTANE],1.365
13,O=C(O[C@H]1C[N+]2(CCCOc3ccccc3)CCC1CC2)C(O)(c1cccs1)c1cccs1.[Br-] [ACLIDINIUM BROMIDE],0.1807
14,Cl.O.O.O=C1CC[C@@]2(O)[C@H]3Cc4ccc(O)c5c4[C@@]2(CCN3CC2CC2)[C@H]1O5,0.1496
15,C[C@H](O)[C@H](O)[C@H]1CNc2[nH]c(N)nc(=O)c2N1.Cl.Cl [SAPROPTERIN DIHYDROCHLORIDE],0.4022
16,CN1CCN2c3ccccc3Cc3ccccc3C2C1.Cl (stereo unspecified) [MIANSERIN HYDROCHLORIDE],0.175
17,CN1[C@@H]2CC[C@H]1C[C@@H](OC1c3ccccc3CCc3ccccc31)C2.O=C(O)CC(O)(CC(=O)O)C(=O)O [DEPTROPINE CITRATE],-0.3511
18,CC/C(=C(\c1ccccc1)c1ccc(OCCN(C)C)cc1)c1ccccc1.O=C(O)CC(O)(CC(=O)O)C(=O)O [TAMOXIFEN CITRATE],-0.1208
